Screening results deposited in PubChem by several laboratories.
CHO-K1 Ca ag = nonselective activator or artifact in parental CHO-K1 cells; activation, % at 3 µM; Fluo-8 calcium fluorescence; scaled to maximal ATP response, vehicle zero; hit rate 0.48% among 360,000; in the data active means activation above about 15%;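 further: untransfected CHO-K1 host cells lacking M1 receptor as counterscreen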
M1 PAM parental = nonselective activator or artifact in parental CHO-K1 calcium assay; ATP EC20, Fluo-8 calcium fluorescence; 0% at ATP EC20, 100% at ATP max; hit rate 0.02% among 360,000; AID 602247; activation, % at 3 µM;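 active means activation above the run cutoff, the mean activation of all test compounds plus 3 SD, cut at about 40% in these data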;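 further: peak over basal fluorescence ratio in a 140 s read after ATP addition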
ANO1 activ = activators or potentiators of mouse TMEM16A chloride channel; AID 623877; hit rate 0.3% among 340,000; HEK293 TMEM16A/YFP-H148Q/I152L, iodide quench fluorescence; stronger effect = lower value; Q8BHY3; B-score at 10 µM;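 active means fluorescence-ratio B-score plate-corrected deviation score at least 3 library SD below zero, with starting fluorescence score within 5 deviations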;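 further: channel opened by trigger with iodide after compound preincubation; score built on the fluorescence ratio of max minus min over baseline; more negative score means more quench and so TMEM16A activation or potentiation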
Target sequence (Q8BHY3 whole entry, looked up): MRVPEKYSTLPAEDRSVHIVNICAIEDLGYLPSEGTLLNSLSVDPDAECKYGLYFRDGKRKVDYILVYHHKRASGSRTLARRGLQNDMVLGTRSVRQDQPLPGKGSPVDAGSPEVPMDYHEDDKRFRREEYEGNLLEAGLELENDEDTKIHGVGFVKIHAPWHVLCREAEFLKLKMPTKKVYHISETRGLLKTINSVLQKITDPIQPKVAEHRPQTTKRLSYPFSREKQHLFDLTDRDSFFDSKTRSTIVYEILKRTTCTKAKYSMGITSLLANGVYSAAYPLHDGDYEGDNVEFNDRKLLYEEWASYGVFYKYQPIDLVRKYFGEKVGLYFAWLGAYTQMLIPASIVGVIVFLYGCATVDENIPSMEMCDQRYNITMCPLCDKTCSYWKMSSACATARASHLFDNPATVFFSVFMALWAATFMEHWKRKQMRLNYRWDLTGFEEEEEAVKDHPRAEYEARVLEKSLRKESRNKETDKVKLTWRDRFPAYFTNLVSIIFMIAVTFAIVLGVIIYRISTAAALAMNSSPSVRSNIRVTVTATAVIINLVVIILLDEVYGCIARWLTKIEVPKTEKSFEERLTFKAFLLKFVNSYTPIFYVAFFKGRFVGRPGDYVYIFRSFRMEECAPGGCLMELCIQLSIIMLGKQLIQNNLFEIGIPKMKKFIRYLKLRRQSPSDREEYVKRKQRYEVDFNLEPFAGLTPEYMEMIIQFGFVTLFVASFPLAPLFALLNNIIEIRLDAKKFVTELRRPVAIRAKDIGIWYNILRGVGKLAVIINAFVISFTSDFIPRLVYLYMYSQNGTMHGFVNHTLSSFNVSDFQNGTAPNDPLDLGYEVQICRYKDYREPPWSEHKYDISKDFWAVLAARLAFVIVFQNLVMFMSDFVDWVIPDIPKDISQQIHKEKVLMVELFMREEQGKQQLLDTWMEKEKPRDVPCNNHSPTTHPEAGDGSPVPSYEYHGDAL
CHO-K1 Ca antag = counter-screen for M1 antagonists: effect in parental CHO-K1 cells | inhibition, % at 3 µM | hit rate 0.6% among 360,000 | ATP-induced calcium, Fluo-8 fluorescence;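 active means inhibition above a per-plate cutoff, the plate's mean sample inhibition plus 3 SD, cut at about 24% in these data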;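 further: 0% = DMSO plus EC80 ATP and 100% = DMSO alone without ATP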
TMEM16A inh = blocks the mouse calcium-activated chloride channel TMEM16A; Q8BHY3; HEK293 TMEM16A/YFP iodide influx fluorescence, ionomycin; normalized B-score (activity score, 25-100; higher = stronger inhibition) at 10 µM; hit rate 1.2% among 310,000; AID 588511;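 active means ratio plate-corrected score three or more library SD toward inhibition, starting fluorescence score within five deviations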;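 further: score derived from kinetic fluorescence span divided by baseline fluorescence per well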
NTR1 ag = agonists of human neurotensin receptor NTR1. AID 493036. activation, % at 20 µM. hit rate 0.17% among 330,000. NTR1-U2OS beta-arrestin-GFP spot imaging, agonist mode;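 active means activation at or above 40% of the spot to cytoplasm intensity ratio, with at least 20 cells analyzed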;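 further: 0% = DMSO without peptide and 100% = 100 nM NTR1 peptide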
* marks the source's active call; other numbers are inactive results; i = inactive; / = no result given. Hits are enriched below; roughly 2.2% of the tested compounds scored in any of these assays.

SMILES	CHO-K1 Ca ag	M1 PAM parental	ANO1 activ	CHO-K1 Ca antag	TMEM16A inh	NTR1 ag
CN1CCC(=C(c2ccccc2)c2ccc(Br)cc2)CC1	22*	23	i	-6	i	4
C[C@@H](c1ccccc1)N1C[C@H](COCc2ccccc2)Oc2cc(N3CC[C@H](N(C)C)C3)ccc2S1(=O)=O	1	1	/	-2	/	/
O=C(CCN1C(=O)c2ccccc2C1=O)c1ccccc1	1	27	/	2	/	/
COc1cc(CC(=O)NCc2ccco2)cc(OC)c1OC	0	4	i	-8	i	2
CCCC1=NN(C(=O)C(=O)Nc2ccc(Br)cc2)C(O)(C(F)(F)F)C1 (stereo not given)	8	16	i	-16	25*	1
O=c1oc2ccccc2c2c1ccc1ccccc12	0	-1	i	0	/	4
Cc1cc(C)nc(SCC(=O)Nc2ccnc3ccccc23)n1	14	5	i	19	i	-2
COc1ccc2cc3c(N)nn(C(=O)Cc4ccccc4OC)c3nc2c1	0	13	i	-4	i	11
O=C(Cc1cccc2ccccc12)N/N=C/c1ccncc1	26*	6	i	1	i	0
CN(C)CCCCOc1ccccc1-c1ccccc1	0	-7	i	24*	i	2
Cc1nc(OCC(=O)c2ccc(Cl)cc2)c(C#N)c2c1COC(C)(C)C2	0	9	i	7	i	8
O=C1c2ccccc2C(c2nc3ccccc3[nH]2)N1c1ccccn1 (stereo not given)	1	20	/	-18	/	/
Cc1ccc(S(=O)(=O)N2C[C@H]3C(=O)C[C@@H](c4ccccc4F)N(S(=O)(=O)c4ccc(C)cc4)[C@H]3C[C@H]2c2ccccc2F)cc1	0	-5	/	29*	/	/
S=C(Nc1cc(Cl)cc(Cl)c1)NC1CCN(Cc2ccccc2)CC1	17*	-6	i	25*	i	52*
Cc1csc(N=Nc2ccc(N(C)C)cc2)[n+]1[O-]	-1	10	/	-10	/	/
COc1cccc(-c2cnc(C(O)c3ccc(Cl)c(Cl)c3)[nH]2)c1 (stereo not given)	4	5	/	2	/	/
OCCNC(=S)NCCc1ccccc1	1	-5	i	10	i	0
O=[N+]([O-])c1cc(S(=O)(=O)N2CCCCCC2)ccc1F	1	16	-6.6*	11	i	/
O=C(Nc1nc(-c2cccs2)cs1)c1ccc(Cl)cc1	0	14	i	-18	i	3
COc1cc(/C=C2\C(=N)N3N=C(N4CCOCC4)SC3=NC2=O)ccc1OC(=O)c1ccccc1	0	-8	i	23	100*	3
Cc1cccc(C)c1C(O)c1ncc(-c2cccc(F)c2)[nH]1 (stereo not given)	1	9	/	-9	/	/
CN(C)c1ccc(C(=O)OCC(=O)c2ccc[nH]2)cc1	1	-18	i	1	/	1
Cc1cc(/C=C\c2ccc3cc(N(C)C)ccc3[n+]2C)c(C)n1-c1ccccc1	20*	-7	i	35*	i	-2
Cc1ccccc1C(=O)Nc1ccc(-c2nc3ccc(C(=O)c4ccccc4)cc3[nH]2)cc1	2	-8	i	34*	i	0
Cc1ccc(OCCn2cc(C#N)c3ccccc32)cc1	0	-1	i	-2	100*	2
SMILES	CHO-K1 Ca ag	M1 PAM parental	ANO1 activ	CHO-K1 Ca antag	TMEM16A inh	NTR1 ag
CCc1nc2c(OCC3CCCCC3)cccn2c1N(C)C(=O)c1ccccc1F	2	2	/	0	/	/
CN(CC(=O)Nc1ccc(F)cc1)C(=O)CSc1ccc2c(c1)OCCO2	0	9	i	-7	/	2
O=C(O)c1ccc(N=NNc2cccc([N+](=O)[O-])c2)cc1	1	3	i	-2	i	0
CCCCn1cnc2c(c(-c3ccccc3)c(-c3ccccc3)n2Cc2ccco2)c1=N	1	13	i	2	100*	39
CCOC(=O)c1[nH]c2c(c1C)C(=O)CC(c1ccc(F)cc1)C2 (stereo not given)	1	-13	i	34*	i	-1
CCOc1ccc(S(=O)(=O)Nc2cnc3ccccc3c2)cc1	14	1	i	25*	25*	1
CC(C)(C)c1ccc(C2=CC(c3ccccc3)n3ncnc3N2)cc1 (stereo not given)	0	28	i	-13	100*	8
COc1ccc(NC(=O)Nc2ccc([N+](=O)[O-])cc2)cn1	16*	-15	i	18	i	6
CC(C)c1nc(=S)n(-c2ccccc2)[nH]1	0	-7	i	28*	i	0
COc1cc(OC)nc(Nc2nc(C(N)Cc3ccc(F)cc3)cs2)n1 (stereo not given)	1	-13	/	14	/	/
O=C(Nc1ccc(N2CCN(c3ccc(C(F)(F)F)cn3)CC2)nc1)c1cccs1	0	-27	i	13	i	1
Cc1cccc(CCN2C(Nc3ccccc3)=NC[C@@H]2CC(C)C)c1	64*	-22	-6.1*	37*	i	1
Cc1cc(C(=O)COC(=O)c2ccc(O)cc2)c(C)n1-c1ccccc1F	2	-4	-29*	2	i	4
CCCc1ccc(OCc2ccc(C(=O)N3CCSCC3)o2)cc1	1	11	i	-15	25*	2
Cc1cc(C)c(C)c(S(=O)(=O)Nc2cccc(S(=O)(=O)Nc3ccccc3C(=O)O)c2)c1C	0	5	i	-1	/	1
O=C(c1ccc(CS(=O)Cc2ccc(Cl)cc2)o1)N1CCN(C2CCCCC2)CC1 (stereo not given)	0	21	/	-1	/	/
CC(C)(C)c1cc(CCC(=O)NNC(=S)NC(=O)c2ccccc2)cc(C(C)(C)C)c1O	56*	-6	-6.1*	30*	100*	10
CCOc1ccc(NC(=O)CN(C)C(=O)Cc2ccc3c(c2)OCCO3)cc1OCC	1	4	/	-1	/	/
COc1ccccc1NS(=O)(=O)c1cc(C(=O)NCCC(C)C)ccc1F	3	6	-9.5*	1	i	0
Cc1ccc(CSc2nnc(SCC(=O)N/N=C/c3c(C)nn(-c4ccccc4)c3C)s2)cc1	3	18	i	-9	25*	5
O=C(COC(=O)CN1C(=O)c2ccccc2C1=O)Nc1ccccc1C(F)(F)F	0	-1	/	-7	/	/
N#Cc1c(NC(=O)c2ccccc2Cl)n(Cc2ccccc2)c2nc3ccccc3nc12	15	-1	i	15	100*	/
